Data on three compounds can be found in PubChem BioAssay (EPA / NIEHS).

Structures are written as SMILES. Inconclusive results are not listed. Activity calls are given as the source filed them. How the source made its calls: active means hit-call score of the fitted dose curve at least 0.9, where 1 is the maximum; inconclusive means response in the unintended direction; inactive means score below 0.9.

A word on the AC50: it is the midpoint of the concentration-response curve, whichever way the signal moves.

The nature of one assay: Tanguay_ZF_120hpf_MORT_legacy: (Legacy) Oregon State University Tanguay Lab 120 Hour Post-fertilization zebrafish Assay for Mortality (AID 2283633). In a few lines:
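Single dechorionated Tropical 5D embryos were held with test chemical (0.64% DMSO final) from 6 to 120 hpf at 28C under foil. Deaths at 24 or 120 hpf were recorded as binary calls, analysed for increase over DMSO controls.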
In the case of `O=C(c1ccc(OCCN2CCCCC2)cc1)c1c(-c2ccc(O)cc2)sc2cc(O)ccc12`, the call was inactive.
As for `C#C[C@]1(O)CC[C@H]2[C@@H]3CCc4cc(O)ccc4[C@H]3CC[C@@]21C`, the result was inactive.
Consider `COC(=O)c1ccc(C(=O)OC)cc1`, for which the compound was called inactive.

A further assay in a line: Tanguay_ZF_120hpf_YSE_legacy: (Legacy) Oregon State University Tanguay Lab 120 Hour Post-fertilization zebrafish Assay for Yolk Sac Edema (AID 2283634).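 On AC50: actives raise the incidence of yolk sac edema above the DMSO baseline.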 An outline of the steps:
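Single dechorionated embryos were held in sealed plates at 28C with test chemical (0.64% DMSO final) from 6 hpf until 120 hpf. Edema of the yolk sac was then recorded as a binary endpoint; non-mortality endpoints were skipped for dead embryos.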
Take `O=C(c1ccc(OCCN2CCCCC2)cc1)c1c(-c2ccc(O)cc2)sc2cc(O)ccc12`: the call was inactive.
`C#C[C@]1(O)CC[C@H]2[C@@H]3CCc4cc(O)ccc4[C@H]3CC[C@@]21C`: the result was inactive.
Take `COC(=O)c1ccc(C(=O)OC)cc1`: the AC50 was 37 µM (active).

Another assay is described as follows: Tanguay_ZF_120hpf_EYE_legacy: (Legacy) Oregon State University Tanguay Lab 120 Hour Post-fertilization zebrafish Assay for Eye Malformation (AID 2283636).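 Further: binary presence or absence of eye malformation scored by brightfield in 120 hpf larvae.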 In a few lines: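 5D wild-type embryos, pronase-dechorionated at 4 hpf; static exposure 6–120 hpf, 28C, dark; DMSO 0.64% final; 5uM trimethyltin chloride positive control. Binary eye-defect scoring at 120 hpf; dead embryos not scored.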
For the compound `O=C(c1ccc(OCCN2CCCCC2)cc1)c1c(-c2ccc(O)cc2)sc2cc(O)ccc12`, the compound was called inactive.
On the same count and under the same terms, the entry for `C#C[C@]1(O)CC[C@H]2[C@@H]3CCc4cc(O)ccc4[C@H]3CC[C@@]21C` is “inactive”.
Turning to `COC(=O)c1ccc(C(=O)OC)cc1`, the AC50 is 34 µM (active).

A short description of another assay: Tanguay_ZF_120hpf_SNOU_legacy: (Legacy) Oregon State University Tanguay Lab 120 Hour Post-fertilization zebrafish Assay for Snout Malformation (AID 2283637). An outline of the steps:
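Binary brightfield scoring of snout malformation at 120 hpf. Dechorionated 5D wild-type embryos, one per well, static exposure from 6 hpf at 28C, sealed and dark; final DMSO 0.64% (vol/vol), DMSO as baseline; 5uM trimethyltin chloride positive control.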
Consider `O=C(c1ccc(OCCN2CCCCC2)cc1)c1c(-c2ccc(O)cc2)sc2cc(O)ccc12`, for which the call was inactive.
Turning to `C#C[C@]1(O)CC[C@H]2[C@@H]3CCc4cc(O)ccc4[C@H]3CC[C@@]21C`, the compound was classed as inactive.
Regarding `COC(=O)c1ccc(C(=O)OC)cc1`, the concentration at half-maximal activity (AC50) was 30.2 µM (active).
